Over roughly 25,000 sequences, “ln(normalized median fluorescence intensity)” has its median near 9.7; the highest 2% begin near 11. Shown is part of a subset that was picked to be rich in the highest values.

This assay deals with PfAP2-HC AP2 domain (GST-tagged). Description: gcPBM binding intensity (ln(normalized median fluorescence intensity)); higher = stronger DNA binding. In a few lines: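 Each value is the highest Masliner-normalised natural-log median intensity across replicate spots of either orientation of a probe. The probes were primer-extended double-stranded 36-bp intergenic genomic sequences on an Agilent 4 × 180k array, alongside negative controls, exposed for 1 h to GST-tagged P. falciparum DNA-binding domains expressed in E. coli. Bound protein was picked up with Alexa488 anti-GST antibody and scanned at 488 nm.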
Turning to “ATCAAGCACGGACACACACACACACCCAGACCCCCA [CACACA_site4360]”, the “gcPBM binding intensity (ln)” value stood at 10.6.
Then “AATATTAAAAACAAAACACACAAAAAAAAATAAACT [CACACA_site6470]”, with 10.2; and “AAAAAAAATAGACACACACACATACACATAAATATA [CACACA_site7742]”, with 10.5; and “ACTTACCCATTTATTACACACATAAAGGAAAATTTT [CACACA_site4873]”, with 9.88.
The same measure for “TATAATAAAATATGTACACACATACAGACATATATA [CACACA_site6693]”: 9.99; for “ATATATATATTCCACACACACACAAAAAAAAAAAAA [CACACA_site3648]”: 10.6; for “AAAAAAAAAAAACACACACACACACCCATATACATA [CACACA_site2664]”: 11.
In the case of “CATACACAAGAAAATTCACACACACCCATATATATA [CACACA_site9288]”, the “gcPBM binding intensity (ln)” value is 11.3.
The same measure for “TACTAAGAATTAATATAACAAAATAAAAAAAAAAAA [XGTACX_negctrl_site346]”: 9.44; for “CAAGCACCCAGACACACACACACACCCACACCCACA [CACACA_site369]”: 11.2.
The same measure for “GTTATATTCCTACAGAGTACATAAAAATGCACATCA [XGTACX_site1948]”: 9.54; for “AAAATAATGTATATAGTGCAAATGAAAACGAAAAAA [GTGCAC_site9455]”: 10.1.
The same measure for “TTTTACTAAATATATACACACATTATACAGATATAT [CACACA_site5765]”: 9.86.
Regarding “ATGGATTATACGTGCACACATATATACAAATAAATA [CACACA_site640]”, the “gcPBM binding intensity (ln)” value amounted to 9.81.
Then “AAAAAAAACAGACACACACACACATATACATACATA [CACACA_site2665]”, with 11.5; and “AGTAAAAGAAAGCACACACACATGTATATATGTATG [CACACA_site3858]”, with 11.
Consider “TACGCGAAATGAATATGTACATATATGAGGGCATAT [XGTACX_site4293]”, for which the “gcPBM binding intensity (ln)” value was found to be 9.75.
With “ACATCAAGCAGACACACACACACACGCACACGCACA [CACACA_site6309]”, the “gcPBM binding intensity (ln)” value was found to be 11.2.
The same measure for “AAAAAACAAAAACACACGCACACAAAAAAAAAAAAA [CACACA_site802]”: 10.2; for “AGTAAGAGGCATTAAGCATGCATATTATTATAAGCA [TGCATGCA_site237]”: 9.85; for “TACATACATACATACACACACACATATATATATATA [CACACA_site42]”: 10.2.
Then “GTATGAAATTATAATAGTACATATAAATAAAAAAAA [XGTACX_site8955]”, with 9.85; and “TACTTACCAAAATACACACACACACTAGATATATAA [CACACA_site5096]”, with 11.3; and “TATATATAGAAACACACACACATATATATATATATA [CACACA_site773]”, with 10.5.
Then “ACAAGAGAAAAAAATACACACAAGATAAAAATGTAT [CACACA_site607]”, with 9.95; and “GCCAAAAGGATATGCACACACACACCCATATATATA [CACACA_site2198]”, with 10.6.
Turning to GTGGTTATATATTAAGTGCATATTATAATTTTAAAC, the “gcPBM binding intensity (ln)” value was determined as 9.52.
Then “CCCCTCGAAATAATTTGTACGAATATATTGTCTGTA [XGTACX_site8308]”, with 9.68.
The same measure for “TATATGTTAATTTTTTTTTTTTTTTTTTTTTTTATA [CACACA_negctrl_site62]”: 9.26; for “GTATTATATTTTAATACACACCCAAATATTAAAAAG [CACACA_site8968]”: 9.77; for “TTTTAAAGAAAATATTTTATCATTATTTTTTGTACT [CACACA_negctrl_site1648]”: 9.57.
Then “ATCCATTATTTTTGTTGTACGGGTAACTTTAAAAAG [XGTACX_site2226]”, with 9.5; and TATTATTATTTTATGGTGCAAAAAAAAAAAAAAAAA, with 8.83; and “ATATAAAAAAATAATAAATAAATAAAAAGATTTCTT [XGTACX_negctrl_site110]”, with 9.65.
With “CACAAGAAAATTCACACACACACATATATATATATA [CACACA_site3880]”, the “gcPBM binding intensity (ln)” value was 10.9.
Then “TTATAAATAAAAAATACACACATATATATATATATA [CACACA_site207]”, with 9.57; and “AAAAAATATATTAAGGCACACACATACATATATATA [CACACA_site9239]”, with 10.2.
Then “AAAAGAGAAATGGGCACACACACACCGATTATATAT [CACACA_site4942]”, with 11; and “TCATTTCACAGACACACACACACAATATATTTCCTT [CACACA_site9295]”, with 10.8.
The same measure for “TCATCCACATATTGTAGTACAAGATAATTGTTTATT [XGTACX_site1634]”: 9.63; for “TGCTATTTTTTCCTTTTTTTGTATCACAATCATATA [CACACA_negctrl_site1576]”: 9.74.
Take “TTTTTTTTTTTGGTTACACACATTTGTATATTCTCA [CACACA_site134]”: the “gcPBM binding intensity (ln)” value is 9.89.
The same measure for “TACCAAAAGAAACACACACACAAAATATATAAATAT [CACACA_site1869]”: 10.6; for “TAAGACTATTAAAAAATTGAGTACATGAACTGTTCA [GTGCAC_negctrl_site670]”: 9.41.
The same measure for “AAAGAAGGGAAACACACACACACACCCACAAAAAAA [CACACA_site3766]”: 11.4; for “ATATTTATATATATATGTACATATGTGTGTTTTTAT [XGTACX_site3956]”: 9.91; for “TTGTGGATTTTGTGCGCACACACATGCAAAAAGAAA [CACACA_site1147]”: 10.
The same measure for “ATAAATAAATAAATAAATAAATAAATAAATATATAT [CACACA_negctrl_site1728]”: 9.74.
Consider “AGAAAAAAACAACATGCACACGCACCCACAAAAAAA [CACACA_site7908]”, for which the “gcPBM binding intensity (ln)” value came out at 10.4.
“TATATATCAATATACACACACACATATTTATTTATA [CACACA_site6858]”: the “gcPBM binding intensity (ln)” value was determined as 10.4.
For the sequence “AAAGTAAAAGAAAGCACACACACATGTATATATGTA [CACACA_site3857]”, the “gcPBM binding intensity (ln)” value was 10.2.
For “AATATTTTGAACAACAGTACTCTTTCTTTCTTTCTT [XGTACX_site7212]”, the “gcPBM binding intensity (ln)” value was determined as 9.51.
Then “ACATTATGCCATAAATGTACACATACATATACACAG [XGTACX_site1330]”, with 9.66.
Then “AAAATTGAACCTGACAAGGTATTTTATTATTTATTA [TGCATGCA_negctrl_site181]”, with 9.44; and “TATCATTTGGTCTTTTACTTTTTCTGTTTTTTTTTT [CACACA_negctrl_site976]”, with 9.91.
Then “ACCTAAAATAACTACACACACATAAAAAAAAAAAAA [CACACA_site2529]”, with 10.2; and “ATATACTATTAACCACATATGTGTGTTAATTTATAT [GTGCAC_negctrl_site315]”, with 9.79.
On to “AGGATATGCGGACACACACACATATATATATATATA [CACACA_site5247]”, for which the “gcPBM binding intensity (ln)” value stood at 11.
Then “TTTTTATTTATTAATACACACACACCCACCCACAAA [CACACA_site7965]”, with 10.4; and “CAAAGACACAAACACACACACACATACATACATACA [CACACA_site453]”, with 11.3; and “TTGTAAGAAAAACACACACACACATATATATATATA [CACACA_site795]”, with 10.3.
Take “GTACCTATTTCATACACACACACACGCAAACAAACA [CACACA_site6590]”: the “gcPBM binding intensity (ln)” value worked out at 11.1.
Then “AAATAAATACTAGGCACACACACATATATATATATA [CACACA_site2079]”, with 11; and “AGCACGCACAGACACACACACATATTTATATTTATA [CACACA_site6291]”, with 10.3.
The same measure for “GAAAATTTATATTGCACACATAGGGAATAAAAAAAA [CACACA_site2146]”: 9.99; for “AGTATACATATATATACACACACACCGATATATATA [CACACA_site8357]”: 10.4.
Then “CAAACATATTAATGTACACACACCCACCCACAAACA [CACACA_site2752]”, with 10.4.
In the case of “ACTTGACACGGACACACACACATATATAAAAAAAAA [CACACA_site4576]”, the “gcPBM binding intensity (ln)” value came out at 10.5.
“TTTTATCACATTATTGCACACACATAAAGAAAAAAA [CACACA_site8922]”: the “gcPBM binding intensity (ln)” value turned out to be 9.98.
The same measure for “TGCAACAAAATAAACACACACACACCCCCACAAAAA [CACACA_site3388]”: 10.6; for “AAATGTTCTTAAAAATGAATAATATATATATATATA [CACACA_negctrl_site796]”: 9.41.
On to “AATAGAATAATCCTTACACACACACCCACACGAATA [CACACA_site8053]”, for which the “gcPBM binding intensity (ln)” value came out at 10.4.
Then “GATACCTATAGACACACACACATACCTATATACATA [CACACA_site7586]”, with 10.9.
“ATATTAAAAAAATATAAACACACAAAAAAAAAATAT [CACACA_site8283]”: the “gcPBM binding intensity (ln)” value was 9.91.
Then “ATTTATTTATGTATTTGTACGTATATATTTATGCAT [XGTACX_site5218]”, with 9.83; and “TTATAAATGAATAAATGTACAAAATATATATATATA [XGTACX_site8829]”, with 9.66; and “CACACGCACGAACACACACACATATAAATATAAATA [CACACA_site6299]”, with 10.2.
The same measure for “GCTTTTGTCATGTGCACACACGTATATATTATATAT [CACACA_site6146]”: 10.9; for ACATATAAATATTGTGTGCACACACATAATATATAT: 11.3.
The same measure for “CAGCTCTTAAGAATTACACACATATACACATATATA [CACACA_site7524]”: 9.95; for “TTTTCTAAATATTATAGTACTCTTAATAATATTAAC [XGTACX_site4222]”: 9.34; for “TATACAGATAAATACACACACATATATATATATATA [CACACA_site4178]”: 9.86.
On to “ATATATTTATATTGTACACACATTTATGCATATATA [CACACA_site7502]”, for which the “gcPBM binding intensity (ln)” value came out at 9.96.
Then “ATCAAAAGAAAACACACACACATACATATATATATA [CACACA_site3795]”, with 11.1; and “TAAATATATAAATACACACAAACATACATATATATA [CACACA_site4050]”, with 10.1; and “GGTTCATAATATGGTTGTACATAAATATATATATAT [XGTACX_site7583]”, with 9.86.
The same measure for “AAGAAAATAAAAAATAAGCATAATATGATATGATAT [TGCATGCA_negctrl_site196]”: 10.1; for “TGGGATAGATCATTTACACACACAAAAAAAAAAAAA [CACACA_site2140]”: 9.89; for “ATATATATATAATGAAGTACGAAAAAATAAGAAATG [XGTACX_site4001]”: 9.9.
Then TAATAGAATATGATGGTGCAGCAGTCTTATTTTTCA, with 9.61.
